MITF act – activators of MITF-driven TRPM1 promoter activity in SK-MEL-5 cells; activation, % at 12.5 µM; hit rate 0.75% among 300,000; SK-MEL-5 TRPM1-promoter luciferase, 24 h; % of positive control, neutral wells = 0; AID 588334;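 active = mean activation of at least 80% with every replicate also reaching 80%; inconclusive = mean reaches 80% but some replicate falls short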
GAA850 FXN act – increases GAA850 frataxin promoter reporter activity; AID 540364; HEK293 lucGAA850 FXN promoter luciferase reporter, 24 h; percent of 10 µM SAHA response; hit rate 0.56% among 360,000; activation, % at 6 µM;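 active = activation above the average of all compounds screened plus 3 SD, cutoff fixed separately per campaign, cut at about 7.5% in these data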
AHR activator – human AHR activation; P35869; AHR-responsive luciferase reporter cells, luminescence; activation, % at 5 µM; hit rate 2.5% among 320,000; AID 2796; in the data active = activation above about 47%
esBAF inh – SWI/SNF esBAF complex inhibition; reporter increase, % at 12.5 µM; AID 602393; mouse ES cells, Bmi1-luciferase knock-in reporter, 24 h; 100% = twice the neutral-well signal; hit rate 2% among 350,000; in the data active = activation above about 40%; inconclusive = no clear call, values can overlap the other calls;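 also: a rise in the Bmi1 reporter signal indicates esBAF inhibition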
Wnt bcat act – activators of Wnt/beta-catenin signaling; Wnt/beta-catenin reporter cell assay, activator, plate reader; activation, % at 9.35 µM; hit rate 1.2% among 300,000; in the data active = activation above about 30%, passing the limit was not always enough; inconclusive = no clear call, values can overlap the other calls
GAA30 counter – activates GAA30 frataxin promoter, counter-screen for GAA850 activators | hit rate 66% among 1,900 | HEK293 lucGAA30 FXN promoter luciferase, 24 h; DMSO = 0%, 5 µM ipriflavone = 100% | activation, % at 6 µM | shares compounds with GAA850 FXN act;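 active = mean activation above the mean of solvent-only control wells plus 3 SD, cut at about 22% in these data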;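 also: counterscreen of GAA850 promoter hits where activity marks nonselective or luminescence artifacts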
GAA850 confirm – confirmation of GAA850 frataxin (FXN) promoter activators; shares compounds with GAA850 FXN act; HEK293 lucGAA850 FXN promoter luciferase reporter, 24 h; 100% = activation by SAHA; activation, % at 6 µM; hit rate 86% among 1,900;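 active = mean activation above a set limit taken from the primary screen, cut at about 8% in these data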
Hits are given with their value; 0 = inactive; ? = inconclusive; - = no result shown. Most compounds without a hit are left out; they make up all but 4.2% or so of the library.

SMILES	MITF act	GAA850 FXN act	AHR activator	esBAF inh	Wnt bcat act	GAA30 counter	GAA850 confirm
O=C(c1cc(Cl)ccc1Cl)N1CCN(c2ccccn2)CC1	0	0	0	0	0	-	-
O=[N+]([O-])c1ccc(Sc2cccc3cccnc23)c([N+](=O)[O-])c1	0	21.9	0	0	0	0	0
C[C@@H]1CN([C@@H](C)CO)C(=O)c2cc(NC(=O)Cc3ccccc3)ccc2O[C@@H](C)CCCCO[C@H]1CN(C)Cc1ccc(C(F)(F)F)cc1	-	-	-	0	-	-	-
COc1cc(OC)c(OC)cc1/C=N/Nc1ncnc2c1[nH]c1ccccc12	0	7.9	0	-	0	0	18
Cc1cc(NC(=O)CCCS(=O)(=O)c2nc(-c3cccs3)cc(C(F)(F)F)n2)no1	0	9.6	0	-	0	0	0
C[C@H](CO)N1C[C@H](C)[C@H](CN(C)C(=O)c2ccncc2)Oc2ncc(C#CC3CCCC3)cc2C1=O	-	-	-	0	-	-	-
Cc1noc(C)c1NC(=O)N(C)C[C@@H]1OCCCC[C@H](C)Oc2ccc(NC(=O)c3ccccc3)cc2C(=O)N([C@H](C)CO)C[C@@H]1C	-	-	-	0	-	-	-
CNC[C@H]1Oc2c(N)cccc2C(=O)N([C@@H](C)CO)C[C@@H]1C	-	-	-	0	-	-	-
C[C@@H]1CN([C@H](C)CO)C(=O)c2cc(C3=CCCCC3)cnc2O[C@H]1CN(C)C(=O)NC1CCCC1	-	-	-	0	-	-	-
N#C/C(=C\c1cccs1)C(=O)Nc1ccccn1	88.5	8.9	0	-	74.3	106.1	33.7
CC(C)CCOP(=O)(c1ccc(N(C)C)cc1)C(O)c1c(Cl)cccc1Cl (stereo unspecified)	0	20	0	0	0	26	14
CNC[C@H]1Oc2c(NS(=O)(=O)c3cccs3)cccc2C(=O)N([C@@H](C)CO)C[C@@H]1C	-	-	-	0	-	-	-
COc1cc(/C=C/C(=O)c2ccc([N+](=O)[O-])o2)ccc1O	0	12	0	0	0	0	0
O=C(Nc1ccc(Cl)cc1)Nc1cccnc1	0	8.4	0	0	0	63	21
CC[C@]12c3[nH]c4ccccc4c3CCN1C(=O)C(CC(=O)NCC13CC4CC(CC(C4)C1)C3)C[C@@H]2C(=O)N1CCN(C(=O)C2CC2)CC1 (stereo partly specified)	0	9.0	0	0	0	0	0
COc1ccccc1-c1ccc2c(c1)C(C)(Cc1cccc(F)c1)C(=O)N2 (stereo unspecified)	-	11	-	0	0	0	12
COCCn1c(SCC(=O)N2CCCCCC2)nc2c([nH]c3ccccc32)c1=O	0	0	0	0	0	-	-
COc1ccc(CCNC(=O)c2cc3c(=O)n4cccc(C)c4nc3n(Cc3ccco3)c2=N)cc1OC	0	13	0	0	0	0	0
C/C(=N\NC(=O)c1cccs1)c1ccc2c(c1)OCO2	0	7.6	0	-	0	77	25
COc1ccc(CN(C)C[C@H]2Oc3ccc(NC(=O)Cn4cnnn4)cc3CC(=O)N([C@H](C)CO)C[C@@H]2C)cc1	-	-	-	0	-	-	-
Cc1ccc2nc(-c3ccc(O)c(O)c3)cn2c1	0	10	0	0	0	122	49
Cc1cnc(NC(=O)Nc2ccc(Cl)cc2)s1	?	8.2	0	-	0	74	46
COc1ccc(C(C)=O)cc1CC1(C)C(=O)Nc2ccc(-c3ccccc3OC)cc21 (stereo unspecified)	-	15	-	0	0	0	9.2
CO[C@@H]1CN(C)C(=O)c2cc(NS(=O)(=O)c3cccc(Cl)c3)ccc2OC[C@H](C)NC[C@H]1C	-	-	-	0	-	-	-
COc1ccc(-c2cc(C(F)(F)F)nc(S(=O)(=O)CCCC(=O)Nc3cccnc3Cl)n2)cc1OC	0	8.7	-	-	0	53.9	52.2
SMILES	MITF act	GAA850 FXN act	AHR activator	esBAF inh	Wnt bcat act	GAA30 counter	GAA850 confirm
COc1ccc(C2=NN(c3ccc(C(=O)O)cc3)C(c3ccc(OC)c(OC)c3)C2)cc1 (stereo unspecified)	0	11.4	0	0	0	31.4	18.9
Cc1ccc(/C=C/c2nc3ccccc3[nH]2)o1	0	8.9	0	-	37.6	114.0	38.5
N#CC(=C1CCCC1)c1nc(-c2ccccc2)cs1	120.6	9.5	0	-	-	111.0	39.1
COc1ccc2cc(CN(CCc3ccccc3)Cc3nnnn3Cc3ccco3)c(=O)[nH]c2c1	0	0	0	0	-	-	-
COc1cccc(NC(=O)N2C[C@H](O)COC[C@H]3O[C@@H](CC(=O)NC4CCCC4)CC[C@@H]32)c1	-	-	-	0	-	-	-
COc1ccc(C#Cc2ccc3c(c2)O[C@H](CN(C)C(=O)CN2CCOCC2)[C@@H](C)CN([C@@H](C)CO)S3(=O)=O)cc1	-	-	-	0	-	-	-
C[C@@H]1CN([C@@H](C)CO)C(=O)c2cc(NC(=O)C3CCCCC3)ccc2O[C@H]1CN(C)C(=O)Nc1cccc2ccccc12	-	-	-	0	-	-	-
COc1cccc(-n2cnc3sc(C)c(C)c3c2=O)c1	0	9.3	0	-	-	59	24
CCn1cc(/C=C/C(=O)c2ccc(O)cc2)c(C)n1	0	8.7	0	-	0	102	24
CCCN(CCC)CCNC(=O)c1cc2c(-c3ccc(Cl)cc3)nn(C)c2s1	0	0	0	0	0	-	-
Cc1cccc(Nc2n[nH]c(C)c2[N+](=O)[O-])c1	0	8.7	59.2	-	-	92.2	36.9
C[C@H](CO)N1C[C@H](C)[C@H](CN(C)Cc2ccc(F)cc2)OCc2ccccc2-c2ccccc2C1=O	-	-	-	0	-	-	-
O=C(NNC(=S)NCc1ccccc1)c1ccc2c(c1)OCO2	0	0	0	0	0	-	-
Cc1ccc(NC(=O)/C=C/c2ccc([N+](=O)[O-])s2)c(C)c1	0	0	0	-	0	-	-
COc1cccc(NC(=O)N(C)C[C@@H]2Oc3ncc(/C=C/c4ccccc4)cc3C(=O)N([C@@H](C)CO)C[C@H]2C)c1	-	-	-	0	-	-	-
O=C(Nc1cccc([N+](=O)[O-])c1)c1ccccc1	0	0	0	0	0	-	-
CCOc1ccc(-c2nc(CCl)cs2)cc1	0	7.6	0	-	0	114	37
O=C1c2ccccc2CN1CCSC(=S)N1CCSCC1	-	-	0	-	-	-	-
O=C(CCCN1C(=O)c2ccccc2C1=O)Nc1c(C(=O)C2CC2)oc2ccccc12	0	17.3	0	0	0	27.8	8.6
COc1cccc2sc(NNC(=O)C3=COCCO3)nc12	0	8.2	0	46	0	86	33
C[C@@H]1CN([C@@H](C)CO)C(=O)c2cc(C#Cc3cccnc3)cnc2O[C@H]1CN(C)C(=O)CN(C)C	-	-	-	0	-	-	-
COc1cccc(Nc2nc(-c3cccc(N4C(=O)c5ccccc5C4=O)c3)cs2)c1	0	0	0	?	0	-	-
C[C@@H]1CN([C@H](C)CO)C(=O)c2cc(NC(=O)Cn3cnnn3)ccc2O[C@H]1CN(C)S(=O)(=O)c1cccs1	-	-	-	0	-	-	-
COCC1CCN(C(=O)c2ccc3oc(Cc4ccc(Cl)cc4)nc3c2)C1 (stereo unspecified)	0	0	0	0	0	-	-

Screens: PubChem BioAssay, several laboratories
